Activity calls are given as the source filed them. Unless noted, how the calls were made is not given here.
Tests used:
[1] = compounds binding Alexa647 anti-His antibody – biochemical, small-molecule microarray, 635 nm fluorescence, artefact control for SMM control protein annotation, primary screen (AID 1128); details: higher = more signal;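 further: score merges feature fluorescence with signal-to-noise for each printed compound spot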
[2] = system: Human papillomavirus type 1a E7 protein (residues 1-88); assay: HPV1a E7 small-molecule binders, primary screen, biochemical, small-molecule microarray, residues 1-88, 635 nm (AID 1129); details: small-molecule microarray binding, fluorescence 635 nm; higher = more signal
[3] = target: Focal adhesion kinase 1 (Homo sapiens) (UniProt Q05397); assay: PTK2 protein binding on printed compound slides – biochemical, small-molecule microarray, 635/667 nm fluorescence, BSA, DTT, primary screen (AID 1130); details: 635 nm fluorescence, higher = more signal;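 further: composite of spot emission at 667 nm and signal to noise over triplicate slides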
[4] = system: Fibrinogen (Alexa647-labelled); assay: Alexa647-fibrinogen binding to printed small molecules – biochemical, small-molecule microarray, 635/667 nm fluorescence, artefact control for SMM control-protein annotation, profiling panel (AID 1131); details: fibrinogen-A647 binding fluorescence, higher = more signal;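 further: z-score merges 667 nm fluorescence with per-spot signal-to-noise over triplicate slides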
[5] = target: Follistatin (Homo sapiens) (UniProt P19883); assay: FST protein binding to printed compounds – biochemical, small-molecule microarray, 635/667 nm fluorescence, primary screen (AID 1132); details: 635 nm fluorescence, higher = more signal
[6] = target: Fibroblast growth factor 2 (Homo sapiens) (UniProt P09038); assay: basic fibroblast growth factor binding to printed compounds – biochemical, small-molecule microarray, 635/667 nm fluorescence, primary screen (AID 1133); details: FGF2, fluorescence 635/667, higher = more signal
[7] = JC-1 mitochondrial potential readout, lung cancer cells – cell-based, A549, JC-1 fluorescence, basal, 24 h, 100 nL, profiling panel (AID 1138); details: higher = more signal;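 further: A549 lung adenocarcinoma cells under basal conditions with no added stimulus; test concentration not given here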
[8] = system: Lefty1; assay: Lefty1 protein binding to printed compounds – biochemical, small-molecule microarray, 635/667 nm fluorescence, primary screen (AID 1139); details: fluorescence 635/667, higher = more signal
[9] = system: wheat germ agglutinin (Triticum aestivum), Alexa647-labelled; assay: Alexa647-WGA lectin binding to printed small molecules – biochemical, small-molecule microarray, 635/667 nm fluorescence, artefact control for SMM control-protein annotation, profiling panel (AID 1140); details: WGA-A647 binding, 635 nm fluorescence, higher = more signal;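 further: score merges 667 nm feature emission with signal to noise over triplicate slides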
[10] = target: Luciferin 4-monooxygenase (Photinus pyralis) (UniProt P08659); assay: inhibition of purified Photinus pyralis luciferase – biochemical, luminescence, purified enzyme, 2006 set, primary screen (AID 1141); details: purified firefly luciferase, SteadyGlo luminescence, 30 min; higher = more signal, called active from +8 up or from −8 down;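 further: cell-free assay with purified firefly luciferase at 100 ng per well in PBS; test concentration not given here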
[11] = system: Wnt5a (protein binding on small-molecule microarray); assay: small molecules binding Wnt5a protein – biophysical, small-molecule microarray, 635/667 nm fluorescence, primary screen (AID 1142); details: 635 nm fluorescence, higher = more signal;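 further: fluorescence read at 667 nm with signal to noise per printed feature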
[12] = ATP-based viability of Huh7 replicon cells – cell-based, CellTiter-Glo luminescence, basal, 48 h, cytotoxicity control for HCV replication inhibitor project, primary screen (AID 1143); details: higher = more signal, called active from +8 up or from −8 down;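 further: Huh7 hepatoma cells carrying a hepatitis C replication reporter with no stimulus; test concentration not given here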
[13] = Pseudomonas biofilm growth suppression – PAO1 strain, BacTiter-Glo luminescence, LB-PBS, primary screen (AID 1144); details: P. aeruginosa PAO1 biofilm, 12 h, higher = more signal
[14] = basal CRE-LacZ reporter activity in PC12 – cell-based, unstimulated, primary screen (AID 1145); details: no forskolin, luminescence, 4.5 h, higher = more signal, called active from +8 up or from −8 down
[15] = forskolin-driven CRE-LacZ activity in PC12 – cell-based, CRE-LacZ reporter, forskolin-stimulated, primary screen (AID 1146); details: luminescence, 4.5 h, higher = more signal, called active from +8 up or from −8 down;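 further: PC12 cells with 6xCRE LacZ reporter stimulated by forskolin 10 µM; beta-galactosidase reporter signal reflecting CREB driven transcription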
[16] = target: Streptavidin (Streptomyces avidinii) (UniProt P22629); assay: compounds binding control protein streptavidin – biophysical, small-molecule microarray, 635/667 nm fluorescence, artefact control for SMM compound annotation, primary screen (AID 1147); details: higher = more signal;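 further: signal reflects streptavidin binding to arrayed compounds as a control protein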
[17] = probe aInhba binding on compound microarray – biochemical, small-molecule microarray, 635/667 nm fluorescence, primary screen (AID 1148); details: higher = more signal;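 further: score merges 667nm spot fluorescence with signal-to-noise for antibody binding to printed compounds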
[18] = target: Torsin-1A (Homo sapiens) (UniProt O14656); assay: TOR1A wild-type binding on microarray – cell lysate, small-molecule microarray, lysate, 635/667 nm, primary screen (AID 1149); details: COS7 hTOR1A-WT lysate, 635 nm fluorescence, higher = more signal
[19] = target: Torsin-1A (Homo sapiens) (UniProt O14656); assay: torsin A mutant lysate binding on microarrays – cell lysate, small-molecule microarray, COS7 lysate, 635/667 nm fluorescence, primary screen (AID 1150); details: COS7 hTOR1A mutant lysate, 635 nm fluorescence, higher = more signal;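 further: score pools 667 nm emission and signal to noise measuring lysate protein binding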
[20] = system: Sonic hedgehog protein (Shh); assay: Sonic hedgehog microarray binding compounds – biochemical, small-molecule microarray, 635/667 nm fluorescence, primary screen (AID 1151); details: 635 nm fluorescence, higher = more signal;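 further: Shh protein binding to compounds spotted on small-molecule microarray slides; score combines spot fluorescence intensity with signal-to-noise across triplicate slides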

Chain of Luciferin 4-monooxygenase (Photinus pyralis) (P08659 whole entry, looked up): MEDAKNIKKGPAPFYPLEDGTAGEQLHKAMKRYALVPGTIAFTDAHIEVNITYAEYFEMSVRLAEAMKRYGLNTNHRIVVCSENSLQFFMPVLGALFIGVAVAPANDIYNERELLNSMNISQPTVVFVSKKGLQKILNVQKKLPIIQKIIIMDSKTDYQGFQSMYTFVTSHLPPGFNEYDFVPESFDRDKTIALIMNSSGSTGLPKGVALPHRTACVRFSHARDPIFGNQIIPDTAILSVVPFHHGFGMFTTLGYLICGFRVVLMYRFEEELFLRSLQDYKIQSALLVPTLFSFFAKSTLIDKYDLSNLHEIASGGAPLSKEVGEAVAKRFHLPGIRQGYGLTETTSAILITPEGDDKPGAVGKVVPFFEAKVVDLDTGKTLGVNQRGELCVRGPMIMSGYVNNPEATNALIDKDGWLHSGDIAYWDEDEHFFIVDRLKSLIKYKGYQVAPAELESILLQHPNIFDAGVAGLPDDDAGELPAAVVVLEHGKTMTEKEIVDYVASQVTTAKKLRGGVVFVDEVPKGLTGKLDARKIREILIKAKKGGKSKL
Chain of Focal adhesion kinase 1 (Homo sapiens) (Q05397 whole entry, looked up): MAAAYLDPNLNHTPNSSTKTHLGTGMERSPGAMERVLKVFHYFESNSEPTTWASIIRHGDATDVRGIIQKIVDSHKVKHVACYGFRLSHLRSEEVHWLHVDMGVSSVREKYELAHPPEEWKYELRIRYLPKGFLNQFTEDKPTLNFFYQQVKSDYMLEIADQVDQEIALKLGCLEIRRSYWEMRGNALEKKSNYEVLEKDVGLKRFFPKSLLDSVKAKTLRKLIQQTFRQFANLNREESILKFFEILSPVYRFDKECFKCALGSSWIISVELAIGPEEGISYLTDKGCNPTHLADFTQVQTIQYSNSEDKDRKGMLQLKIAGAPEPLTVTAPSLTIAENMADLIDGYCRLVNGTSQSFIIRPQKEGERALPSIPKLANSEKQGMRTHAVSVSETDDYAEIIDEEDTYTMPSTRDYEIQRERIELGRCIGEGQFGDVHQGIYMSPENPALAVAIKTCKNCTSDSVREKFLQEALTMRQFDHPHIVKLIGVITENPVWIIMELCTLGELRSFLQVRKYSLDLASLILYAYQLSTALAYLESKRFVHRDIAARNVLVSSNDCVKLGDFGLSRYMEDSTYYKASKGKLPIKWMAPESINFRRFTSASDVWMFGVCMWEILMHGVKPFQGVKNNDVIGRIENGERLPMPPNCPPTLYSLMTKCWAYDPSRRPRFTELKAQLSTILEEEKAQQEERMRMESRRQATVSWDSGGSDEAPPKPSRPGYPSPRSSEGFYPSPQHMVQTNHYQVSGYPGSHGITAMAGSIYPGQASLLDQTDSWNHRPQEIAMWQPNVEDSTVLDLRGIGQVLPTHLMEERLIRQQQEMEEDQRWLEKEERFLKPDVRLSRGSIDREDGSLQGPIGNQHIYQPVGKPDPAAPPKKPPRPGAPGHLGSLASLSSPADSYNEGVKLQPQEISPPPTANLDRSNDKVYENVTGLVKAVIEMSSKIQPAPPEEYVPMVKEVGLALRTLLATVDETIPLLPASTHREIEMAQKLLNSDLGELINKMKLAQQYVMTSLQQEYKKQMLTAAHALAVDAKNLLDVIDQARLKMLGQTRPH
Chain of Fibroblast growth factor 2 (Homo sapiens) (P09038 whole entry, looked up): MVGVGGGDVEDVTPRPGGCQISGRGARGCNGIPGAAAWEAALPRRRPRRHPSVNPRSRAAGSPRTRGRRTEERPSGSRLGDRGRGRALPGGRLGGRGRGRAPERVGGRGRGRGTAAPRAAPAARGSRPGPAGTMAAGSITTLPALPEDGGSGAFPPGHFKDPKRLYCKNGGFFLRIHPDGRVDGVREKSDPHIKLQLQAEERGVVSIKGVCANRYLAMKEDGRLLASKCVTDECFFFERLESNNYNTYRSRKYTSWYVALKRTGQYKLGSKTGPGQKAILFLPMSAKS
Chain of Streptavidin (Streptomyces avidinii) (P22629 whole entry, looked up): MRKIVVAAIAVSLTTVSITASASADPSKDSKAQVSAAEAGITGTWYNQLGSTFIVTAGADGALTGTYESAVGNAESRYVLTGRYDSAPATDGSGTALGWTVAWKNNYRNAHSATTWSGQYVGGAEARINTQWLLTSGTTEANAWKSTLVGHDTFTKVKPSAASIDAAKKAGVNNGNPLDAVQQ
Chain of Follistatin (Homo sapiens) (P19883 whole entry, looked up): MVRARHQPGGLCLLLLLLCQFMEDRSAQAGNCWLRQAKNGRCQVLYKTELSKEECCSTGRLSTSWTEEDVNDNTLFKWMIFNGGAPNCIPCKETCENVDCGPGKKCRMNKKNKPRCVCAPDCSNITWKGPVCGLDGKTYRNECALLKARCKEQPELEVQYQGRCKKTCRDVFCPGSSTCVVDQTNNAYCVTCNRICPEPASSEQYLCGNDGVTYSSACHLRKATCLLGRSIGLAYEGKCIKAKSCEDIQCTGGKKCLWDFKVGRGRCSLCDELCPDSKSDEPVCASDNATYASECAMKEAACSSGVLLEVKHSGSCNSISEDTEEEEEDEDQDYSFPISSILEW
Chain of Torsin-1A (Homo sapiens) (O14656 whole entry, looked up): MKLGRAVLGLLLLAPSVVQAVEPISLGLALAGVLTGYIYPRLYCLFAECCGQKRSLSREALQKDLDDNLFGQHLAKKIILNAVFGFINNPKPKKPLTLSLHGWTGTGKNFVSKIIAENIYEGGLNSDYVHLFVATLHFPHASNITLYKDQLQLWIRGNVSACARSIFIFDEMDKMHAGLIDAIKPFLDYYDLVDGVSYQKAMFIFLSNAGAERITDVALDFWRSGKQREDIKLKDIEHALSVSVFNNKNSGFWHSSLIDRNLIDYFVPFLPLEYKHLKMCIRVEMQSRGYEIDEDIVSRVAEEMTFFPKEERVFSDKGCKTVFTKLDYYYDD

SMILES: CCC[C@@H]1C=C(C(=O)O)[C@H](c2ccc(C)cc2)N1S(=O)(=O)c1ccc(C)cc1
- composite z-score [1]: 1.65
- composite z-score [2]: 1.29
- composite z-score [3]: 0.354
- composite z-score [4]: 1.04
- composite z-score [5]: 0.118
- composite z-score [6]: -0.502
- z-score [7]: -0.564
- composite z-score [8]: -0.234
- composite z-score [9]: 0.945
- z-score [10]: 1.79 (inactive)
- composite z-score [11]: 0.0266
- z-score [12]: 0.224 (inactive)
- z-score [13]: -0.0655 (inactive)
- z-score [14]: -0.527 (inactive)
- z-score [15]: 0.348 (inactive)
- composite z-score [16]: 0.981
- composite z-score [17]: -0.0087
- composite z-score [18]: 0.837
- composite z-score [19]: 1.38
- composite z-score [20]: -0.65

SMILES: COc1ccc(C(O)C2C=CC3C(=O)N(C)C(=O)C3N2Nc2ccccc2)cc1OCc1ccccc1 (stereo not given)
- composite z-score [1]: 1.05
- composite z-score [2]: 1.27
- composite z-score [3]: 0.091
- composite z-score [4]: 1.01
- composite z-score [5]: 0.336
- composite z-score [6]: -0.0667
- z-score [7]: -0.295
- composite z-score [8]: 0.0084
- composite z-score [9]: 1.34
- z-score [10]: -0.51 (inactive)
- composite z-score [11]: 0.0512
- z-score [12]: 0.142 (inactive)
- z-score [13]: -0.292 (inactive)
- z-score [14]: 1.21 (inactive)
- z-score [15]: -0.389 (inactive)
- composite z-score [16]: 0.863
- composite z-score [17]: 0.0528
- composite z-score [18]: 0.155
- composite z-score [19]: 0.992
- composite z-score [20]: -0.237

SMILES: Cc1ccc(S[C@]2(C(=O)O)CC(=O)N(C3Cc4ccccc4C3)[C@@H]2c2ccc(CO)cc2I)cc1
- composite z-score [1]: 0.198
- composite z-score [2]: 0.27
- composite z-score [3]: 0.148
- composite z-score [4]: 0.439
- composite z-score [5]: 1.09
- composite z-score [6]: -0.499
- z-score [7]: 0.478
- composite z-score [8]: -0.936
- composite z-score [9]: 0.513
- z-score [10]: 0.285 (inactive)
- composite z-score [11]: -0.227
- z-score [12]: -1.02 (inactive)
- z-score [13]: -0.138 (inactive)
- z-score [14]: -0.062 (inactive)
- z-score [15]: -0.097 (inactive)
- composite z-score [16]: 0.103
- composite z-score [17]: -0.0791
- composite z-score [18]: -0.594
- composite z-score [19]: -0.584
- composite z-score [20]: -0.439

SMILES: C=C(COC)/C(=C/C[C@H](OC(=O)c1ccncc1)c1cccc(OCCO)c1)c1cc(C(=O)OC)ccc1OC
- composite z-score [1]: 0.844
- composite z-score [2]: 1.1
- composite z-score [3]: 0.381
- composite z-score [4]: 0.317
- composite z-score [5]: 0.127
- composite z-score [6]: 0.245
- z-score [7]: 1.48
- composite z-score [8]: 0.819
- composite z-score [9]: 0.0332
- z-score [10]: -1.04 (inactive)
- composite z-score [11]: 0.176
- z-score [12]: -0.865 (inactive)
- z-score [13]: 0.358 (inactive)
- z-score [14]: 8.63 (active)
- z-score [15]: -0.616 (inactive)
- composite z-score [16]: -0.258
- composite z-score [17]: -0.024
- composite z-score [18]: 0.63
- composite z-score [19]: 0.849
- composite z-score [20]: 1.38

SMILES: COc1ccc([Si](C)(C)[C@H]2[C@H](CC(=O)N(CCO)Cc3ccccc3)O[C@@]3(C(=O)N(Cc4cccc(N5CCC5=O)c4)c4ccccc43)[C@@H]2C)cc1
- composite z-score [1]: 2.18
- composite z-score [2]: 1.03
- composite z-score [3]: 0.222
- composite z-score [4]: 0.279
- composite z-score [5]: 1.12
- composite z-score [6]: 1.68
- z-score [7]: -0.166
- composite z-score [8]: 1.33
- composite z-score [9]: 0.767
- z-score [10]: 0.272 (inactive)
- composite z-score [11]: 0.526
- z-score [12]: -6.85 (inactive)
- z-score [13]: -0.216 (inactive)
- z-score [14]: 0.469 (inactive)
- z-score [15]: -0.854 (inactive)
- composite z-score [16]: 0.0587
- composite z-score [17]: -0.0221
- composite z-score [18]: 0.795
- composite z-score [19]: 0.278
- composite z-score [20]: 2.05

SMILES: COCCOC(=O)N1C(=O)[C@@]2(c3cc(C#CCCO)ccc31)[C@H](C(=O)NC[C@H](O)c1ccccc1)[C@H]1C(=O)O[C@H](c3ccccc3)[C@H](c3ccccc3)N1[C@@H]2c1ccc(O)cc1
- composite z-score [1]: 1.69
- composite z-score [2]: 0.789
- composite z-score [3]: 0.148
- composite z-score [4]: -0.134
- composite z-score [5]: 1.09
- composite z-score [6]: 0.837
- z-score [7]: -0.319
- composite z-score [8]: 0.429
- composite z-score [9]: 0.363
- z-score [10]: 0.788 (inactive)
- composite z-score [11]: 0.0418
- z-score [12]: -0.612 (inactive)
- z-score [13]: -1.16 (inactive)
- z-score [14]: -1.29 (inactive)
- z-score [15]: -0.201 (inactive)
- composite z-score [16]: 0.276
- composite z-score [17]: -0.0136
- composite z-score [18]: 0.581
- composite z-score [19]: 1.12
- composite z-score [20]: 1.79

SMILES: CCCC[C@H]1OB(O)C[C@H]2C1=C(C)C[C@H]1C(=O)N(Cc3ccccc3)C(=O)[C@H]12
- composite z-score [1]: 0.201
- composite z-score [2]: 0.366
- composite z-score [3]: 0.553
- composite z-score [4]: 0.311
- composite z-score [5]: 0.797
- composite z-score [6]: 1.26
- z-score [7]: 0.625
- composite z-score [8]: 0.63
- composite z-score [9]: -0.144
- z-score [10]: -1.15 (inactive)
- composite z-score [11]: 0.34
- z-score [12]: 0.342 (inactive)
- z-score [13]: 0.464 (inactive)
- z-score [14]: -0.23 (inactive)
- z-score [15]: -0.155 (inactive)
- composite z-score [16]: -0.0276
- composite z-score [17]: -0.122
- composite z-score [18]: 0.358
- composite z-score [19]: 0.528
- composite z-score [20]: 1.01

SMILES: CCCCCCCCCCC(O)C1C=CC2C(=O)N(Cc3ccccc3)C(=O)C2N1n1cnnc1 (stereo not given)
- composite z-score [1]: -0.244
- composite z-score [2]: 0.812
- composite z-score [3]: 0.656
- composite z-score [4]: 0.532
- composite z-score [5]: -0.238
- composite z-score [6]: -0.982
- z-score [7]: -1.27
- composite z-score [8]: 0.486
- composite z-score [9]: 0.493
- z-score [10]: 0.892 (inactive)
- composite z-score [11]: 0.418
- z-score [12]: -4.02 (inactive)
- z-score [13]: -0.0968 (inactive)
- z-score [14]: -0.0137 (inactive)
- z-score [15]: -0.728 (inactive)
- composite z-score [16]: 0.744
- composite z-score [17]: 0.437
- composite z-score [18]: 0.0668
- composite z-score [19]: 0.567
- composite z-score [20]: -0.778

SMILES: CC(C)C[C@@H]1NC(=O)[C@H]2C[C@@H](C(=O)NCCCCCNC(=O)CS)[C@@H](c3cccc(OCCO)c3)N2C1=O
- composite z-score [1]: 2.41
- composite z-score [2]: 1.21
- composite z-score [3]: 0.603
- composite z-score [4]: 0.374
- composite z-score [5]: 1.44
- composite z-score [6]: 1.7
- z-score [7]: -0.628
- composite z-score [8]: 1.35
- composite z-score [9]: 0.195
- z-score [10]: -1.15 (inactive)
- composite z-score [11]: 1.1
- z-score [12]: -1.07 (inactive)
- z-score [13]: 0.644 (inactive)
- z-score [14]: 0.289 (inactive)
- z-score [15]: 0.0824 (inactive)
- composite z-score [16]: 0.024
- composite z-score [17]: -0.0112
- composite z-score [18]: 1.07
- composite z-score [19]: 0.867
- composite z-score [20]: 2.09

SMILES: COC(=O)[C@@]1(Cc2ccccc2)N=C(c2ccc(OCCCO)cc2)O[C@H]1c1ccccc1N=[N+]=[N-]
- composite z-score [1]: 2.72
- composite z-score [2]: 1.14
- composite z-score [3]: -0.0746
- composite z-score [4]: 0.0857
- composite z-score [5]: 1.41
- composite z-score [6]: 1.53
- z-score [7]: 1.35
- composite z-score [8]: 0.718
- composite z-score [9]: 1.2
- z-score [10]: -13.8 (active)
- composite z-score [11]: 0.805
- z-score [12]: -4.03 (inactive)
- z-score [13]: -0.0344 (inactive)
- z-score [14]: 2.95 (inactive)
- z-score [15]: -1.52 (inactive)
- composite z-score [16]: -1.09
- composite z-score [17]: 0.25
- composite z-score [18]: 3.85
- composite z-score [19]: 3.84
- composite z-score [20]: 2.07

Source: PubChem BioAssay
